Among the test systems are HCT-15 colon; HT29 colon; SNB-75 CNS; SNB-19 CNS; U251 CNS; PC-3 prostate; SK-MEL-5 melanoma; UACC-62 melanoma; LOX IMVI melanoma; SK-MEL-28 melanoma.
Assay in all cases: NCI-60 one-dose screen, 48 h (100 = growth as untreated, 0 = no growth, -100 = all killed)
What all share (settings): 10 µM

This is part of a sample that, as a whole, favours compounds with a hit. Of some 83,000 tested, about 20% had one in any assay.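 In brief: 96-well plates, 48 h treatment, single concentration, percent growth endpoint.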 Unmarked numbers belong to inactive results. Active and inactive are the calls of the source. Rule for the calls: active = growth percent below 10; inactive = the rest.

Turning to `CC1=CC2OC34COC3CC(OC(=O)C(F)(F)F)C4(C)C2(C)CC1` (stereo not given), the growth in the experiment on HCT-15 colon was 97.4%; in the experiment on HT29 colon, 104%; with SNB-75 CNS, 86%; with SNB-19 CNS it was 94.5%; in the experiment with U251 CNS, 101%; with PC-3 prostate it was 100%. Besides, the growth with SK-MEL-5 melanoma was 97.4%; with UACC-62 melanoma, 101%; with LOX IMVI melanoma, 97.1%; with SK-MEL-28 melanoma, 101%.

Consider `CCN(CC)CCOC(=O)c1ccc(N=Nc2ccc(O)c(OC)c2)cc1`, for which the growth with HCT-15 colon was 103%; with HT29 colon it was 90.7%; in the experiment on SNB-75 CNS, 89.3%; in the experiment with SNB-19 CNS, 104%; with U251 CNS, 87.1%; in the experiment with PC-3 prostate it was 95.4%. Further, the growth is 92% in the experiment with SK-MEL-5 melanoma, 99.8% with UACC-62 melanoma, 92.2% in the experiment on LOX IMVI melanoma and 107% in the experiment with SK-MEL-28 melanoma.

Turning to `COc1cc(-c2n/c(=C\c3c(O)[nH]c4ccccc34)cc3c2=Nc2ccccc2-3)cc(OC)c1OC`, the growth was 14.3% in the experiment on HCT-15 colon; 4.2% (active) with HT29 colon; 5.55% (active) with SNB-75 CNS; 37.7% with SNB-19 CNS; 12.5% in the experiment with U251 CNS; 30.2% in the experiment on PC-3 prostate. The growth with SK-MEL-5 melanoma is 2.12% (active); with UACC-62 melanoma it was 40%; with LOX IMVI melanoma, 25.8%; in the experiment with SK-MEL-28 melanoma it was 42.8%.

Turning to `CC(C)c1ncc(CO)n1Cc1c(Cl)cccc1Cl`, the growth was 97.7% in the experiment on HCT-15 colon; 99.4% in the experiment with HT29 colon; 91.6% in the experiment with SNB-75 CNS; 142% in the experiment with SNB-19 CNS; 101% in the experiment on U251 CNS; 94.4% in the experiment with PC-3 prostate. Besides, the growth with SK-MEL-5 melanoma was 100%; with UACC-62 melanoma, 108%; in the experiment on LOX IMVI melanoma it was 104%; in the experiment with SK-MEL-28 melanoma it was 120%.

On to `Cc1cc(C)c(/C=C2\C(=O)Nc3ccc(NC(=O)CCCCCCC(=O)NO)cc32)[nH]1`, for which the growth with HCT-15 colon is 86%; in the experiment with HT29 colon, 11.4%; in the experiment with SNB-75 CNS, -1.02% (active); in the experiment with SNB-19 CNS, 31.2%; in the experiment with U251 CNS it was 4% (active); in the experiment with PC-3 prostate it was 5.9% (active). Further, the growth with SK-MEL-5 melanoma is 6.38% (active); in the experiment with UACC-62 melanoma it was -12.3% (active); in the experiment with LOX IMVI melanoma, 7.92% (active); with SK-MEL-28 melanoma, 24%.

As to `O=S(=O)(O)C1(O)CCCCC1`, the growth in the experiment on HCT-15 colon was 87.3%; with HT29 colon, 59%; in the experiment with SNB-75 CNS, 82.3%; in the experiment on SNB-19 CNS, 87.8%; in the experiment on U251 CNS, 99.3%; in the experiment with PC-3 prostate, 77.6%. Moreover, the growth in the experiment with SK-MEL-5 melanoma was 92.9%; with UACC-62 melanoma, 96.8%; in the experiment on LOX IMVI melanoma, 97.7%; in the experiment with SK-MEL-28 melanoma it was 102%.

For `COc1ccc2nc(/C=C/c3ccc(N(C)C)cc3)sc2c1`, the growth is 93.8% with HCT-15 colon; 93.3% with HT29 colon; 92.3% in the experiment on SNB-75 CNS; 131% in the experiment with SNB-19 CNS; 90.7% with U251 CNS; 98.9% with PC-3 prostate. For the same compound, the growth was 90.1% in the experiment on SK-MEL-5 melanoma, 94.7% in the experiment with UACC-62 melanoma, 91.5% in the experiment with LOX IMVI melanoma and 109% in the experiment on SK-MEL-28 melanoma.

Take `COc1ccc(-c2ccccc2)cc1C(=O)c1ccc(-c2ccccc2)cc1`: the growth with HCT-15 colon was 63.1%; with HT29 colon, 41.8%; in the experiment on SNB-75 CNS, 87.5%; with SNB-19 CNS, 81.3%; in the experiment with U251 CNS, 77%; in the experiment with PC-3 prostate, 71.6%. Besides, the growth with SK-MEL-5 melanoma was 73.1%; with UACC-62 melanoma, 62.2%; with LOX IMVI melanoma, 77%; in the experiment with SK-MEL-28 melanoma, 76.5%.

On to `C=CCOc1ccc2c(c1)CC=C1[C@@H]2CC[C@]2(C)C(=O)/C(=N/O)C[C@@H]12`, for which the growth in the experiment with HCT-15 colon was 15%; in the experiment on HT29 colon it was 26.8%; with SNB-75 CNS, 115%; in the experiment with SNB-19 CNS, 104%; in the experiment on U251 CNS it was 89.5%; with PC-3 prostate, 87%. Also, the growth was 84.7% in the experiment with SK-MEL-5 melanoma, 108% in the experiment on UACC-62 melanoma, 66.9% with LOX IMVI melanoma and 105% in the experiment with SK-MEL-28 melanoma.

Take `COc1cc(-c2nc3cc(Cl)c(Cl)cc3[nH]2)ccc1OCC(=O)NN`: the growth in the experiment on HCT-15 colon was 65.2%; in the experiment with HT29 colon it was 98%; in the experiment on SNB-75 CNS it was 106%; in the experiment on SNB-19 CNS it was 93%; in the experiment with U251 CNS, 91.2%; in the experiment on PC-3 prostate, 73.8%. Besides, the growth in the experiment on SK-MEL-5 melanoma was 91%; in the experiment with UACC-62 melanoma, 27.5%; in the experiment on LOX IMVI melanoma, 28.5%; with SK-MEL-28 melanoma it was 96.4%.

For the compound `COc1ccc(C2=Cc3ccc(OC(C)=O)cc3OC2)cc1`, the growth in the experiment with HCT-15 colon is 82.4%; in the experiment with HT29 colon, 97.2%; in the experiment with SNB-75 CNS it was 107%; in the experiment with SNB-19 CNS it was 98.8%; with U251 CNS, 89.3%; with PC-3 prostate, 90.5%. The growth in the experiment on SK-MEL-5 melanoma was 90.6%; in the experiment on UACC-62 melanoma, 85.4%; with LOX IMVI melanoma it was 82.7%; in the experiment on SK-MEL-28 melanoma, 112%.

Regarding `CN(C1c2ccccc2Oc2ccccc21)S(=O)(=O)c1cc(Cl)ccc1Cl`, the growth is 33.8% with HCT-15 colon; 20.5% in the experiment on HT29 colon; 56.2% in the experiment on SNB-75 CNS; 65.7% in the experiment with SNB-19 CNS; 43.8% in the experiment on U251 CNS; 54.5% in the experiment with PC-3 prostate. Moreover, the growth in the experiment with SK-MEL-5 melanoma is 39.3%; in the experiment on UACC-62 melanoma, 32.6%; in the experiment on LOX IMVI melanoma, 50.3%; in the experiment with SK-MEL-28 melanoma, 67%.

As for `Cc1cccc2c(Nc3ccc(NS(C)(=O)=O)cc3)c3ccc([N+](=O)[O-])cc3nc12`, the growth is 6.83% (active) in the experiment on HCT-15 colon; -10.3% (active) with HT29 colon; 19.7% with SNB-75 CNS; 25.7% with SNB-19 CNS; 3.4% (active) in the experiment on U251 CNS; 18% with PC-3 prostate. The growth is -19.4% (active) in the experiment with SK-MEL-5 melanoma, 1.92% (active) with UACC-62 melanoma, -43.5% (active) in the experiment on LOX IMVI melanoma and -5.65% (active) with SK-MEL-28 melanoma.

`CCC(OC(=O)CC(C)C)c1ccccc1` (stereo not given): the growth in the experiment with HCT-15 colon was 101%; in the experiment with HT29 colon, 93.6%; in the experiment with SNB-75 CNS, 91.1%; in the experiment on SNB-19 CNS, 105%; in the experiment on U251 CNS, 86.9%; in the experiment with PC-3 prostate it was 94.8%. Moreover, the growth with SK-MEL-5 melanoma was 100%; in the experiment on UACC-62 melanoma it was 102%; in the experiment on LOX IMVI melanoma, 96.1%; in the experiment with SK-MEL-28 melanoma, 106%.

Source of the values: PubChem BioAssay (NCI).
